We go through 93 compounds from ChEMBL document CHEMBL1157539, “Thousands of chemical starting points for antimalarial lead identification” (Nature, 2010).

Each structure is given as a SMILES string. Over roughly 13,000 compounds, “IFI” has its median near 4; the highest 2% begin near 17. The sample as a whole holds a higher share of the highest values than the screen did.

The test is described as follows: GSK_TCMDC: Inhibition Frequency Index (IFI). The number of non-kinase HTS assays where a compound showed > 50 % inhibition, expressed as a percentage of the number of such assays in which the compound was tested. The test is classed as functional.
Consider `Cc1cccc2nc(-c3ccc(-c4cccc(CNCCN5CCNCC5)c4)cc3)[nH]c12`, for which the IFI stood at 6.93%. Compound `COc1ccc(Nc2nccc(-c3ccc4c(-c5ccsc5)cnc(N)c4c3)n2)cc1` yielded an IFI of 2.13%. Compound `Cc1cc(N[C@@H](Cc2ccccc2)C(=O)NCCc2ccccc2)nc(NCCOc2ccccc2)n1` gave an IFI of 7.5%. The result for `CN1CCN(Cc2ccc(-c3ccc4ncnc(Nc5ccc(OCc6ccccc6)cc5)c4c3)o2)CC1` reads 6.98%; that for `COc1cc2nc(-c3ccc(Br)cc3)cc(N)c2cc1OC`, 11.1%. The result for `O=S(=O)(c1ccccc1)n1ccc2cc(Nc3ncnc4cc(C#C[C@H]5CCCN5)sc34)ccc21` reads 8.57%; that for `Cc1cccc2nc(-c3cccc(-c4cccc(NC(=O)Cc5c[nH]cn5)c4)c3)[nH]c12`, 4.63%.

As to `O=C(NCC1CCC(CNCCc2ccccc2)CC1)Nc1ccc(Cl)c(Cl)c1` (stereo not drawn), the IFI was 0.72%.

Take `Cc1ccc(NC(=O)c2ccc(Cl)c(Cl)c2)cc1-c1ccc(C(=O)Nc2ccncc2)cc1`: the IFI worked out at 8.82%. The result for `O=C1Nc2cccc3c2C1(CCCCN1CCC(c2c(-c4ccc(F)cc4)[nH]c4ccccc24)CC1)CCC3` (stereo not drawn) reads 7.91%; that for `COc1ccc(Nc2nccc(NCC(O)c3cccc(C(F)(F)F)c3)n2)cc1` (stereo not drawn), 15.3%.

In turn, `O=C(Nc1ccc(Cl)cc1)c1ccc(CN2CCCN(Cc3cccc(Cl)c3)CC2)cc1` showed an IFI of 8.66%. `C[C@H](Cc1ccc(OCCCCCCOc2ccc(C[C@@H](C)NC[C@H](O)c3cccc(Cl)c3)cc2)cc1)NC[C@H](O)c1cccc(Cl)c1` had an IFI of 16.9%.

Compound `Cc1ccc(NC(=O)Nc2ccc(Cl)c(C(F)(F)F)c2)cc1-c1ccc(C(=O)Nc2ccncc2)cc1` yielded an IFI of 18.3%. `Cc1ccc2[nH]c(NC#N)nc2c1`: the IFI is 0%. The result for `CC(C)(C)c1ccc(NC(=O)c2cccc(CN3CCCN(Cc4cccc(Cl)c4)CC3)c2)cc1` reads 7.86%. In turn, `Cc1cc(N[C@@H](CC(C)C)C(=O)NCc2cccc(F)c2)nc(NCCc2ccccc2)n1` showed an IFI of 17.1%. The compound `Oc1ccc2nc(NCCCc3ccccc3)nc(NCCc3ccccc3)c2c1` had an IFI of 14.1%.

On to `Nc1nc(Nc2cccc(O)c2)nc2ccccc12`, for which the IFI was 5.04%.

On to `OC(CNc1ccnc(Nc2cccc(CCN3CCOCC3)c2)n1)c1ccccc1` (stereo not drawn), for which the IFI worked out at 9.28%. `CCC[C@@H]([C@@H](CC1CCCCC1)C(=O)N[C@H](C(=O)Nc1nccc(N)n1)C(C)(C)C)N(O)C=O` gave an IFI of 2.86%. On to `O=C(NCC1Cc2cc(Oc3ccccc3)ccc2O1)c1ccc([N+](=O)[O-])o1` (stereo not drawn), for which the IFI turned out to be 17.9%.

The compound `O=C(/C=C/c1ccc(Cl)c(Cl)c1)NCCCCCCN1CCN(C(=O)Nc2ccc(C(F)(F)F)cc2)CC1` registered an IFI of 7.03%.

As for `CCN(CC)CCOc1ccc(N(Cc2ccc(C(C)(C)C)cc2)C(=O)c2ccc(Cc3ccccc3)cc2)cc1OC`, the IFI is 5.84%. The result for `CN(C)CC(=O)Nc1ccc(Nc2nccc(NCC(O)c3ccccc3)n2)cc1` (stereo not drawn) reads 2.94%; that for `Cc1c(N=O)cc(C(C)(C)C)c(O)c1C(=O)Nc1ccc([N+](=O)[O-])cc1Cl`, 25.2%; that for `CCN(CC)CCCC(C)N/C(=N\c1ccccc1Br)Nc1ccc(C#N)cc1O` (stereo not drawn), 0%. `CCOc1cc(OCC)c2ccccc2c1CNCCCCCCNCc1c(OCC)cc(OCC)c2ccccc12` had an IFI of 16%. With `CC(C)(C)c1cc([N+](=O)[O-])cc(C(=O)Nc2ccccc2C(F)(F)F)c1O`, the IFI amounted to 22.7%. `NCC(NC(=O)c1ccc(-c2c[nH]c3ncccc23)s1)c1ccccc1` (stereo not drawn) yielded an IFI of 16.1%. The compound `COc1ccc(CNCc2cccc(-c3ccc(-c4nc5ccccc5[nH]4)s3)c2)cc1` displayed an IFI of 7.69%. The result for `Cc1c(Cl)cccc1S(=O)(=O)Nc1cccc(CCN2CCC(N3CCCCC3)CC2)c1` reads 14.3%; that for `CCCCCCOc1ccc(C(=O)NCCCC2CCCN(CCCCCNC(=O)C=Cc3ccc(Cl)c(Cl)c3)C2)cc1` (stereo not drawn), 6.87%; that for `COc1cc(CNCCCCCCNCc2cc(OC)c(OC)c3ccccc23)c2ccccc2c1OC`, 7.41%. The result for `Oc1c(CN2CCCC(C(F)(F)F)C2)cc(Cl)c2ccccc12` (stereo not drawn) reads 6.38%. The result for `N#Cc1ccc(N2CCN(Cc3ccc(-c4ccc(-c5nc6cc(C(F)(F)F)ccc6[nH]5)cc4)cc3)CC2)nc1` reads 3.96%; that for `CCCCCCNC(=N)c1ccc(OCCCCCOc2ccc(C(=N)NCCCCCC)cc2)cc1`, 12.3%; that for `Cc1cc(N[C@@H](CC(C)C)C(=O)NCCc2ccccc2)nc(NCC2CCCCC2)n1`, 16.3%. As to `C=CCNC(CCCCC)c1ccc(OCCOc2ccc(C(CCCCC)NCC=C)cc2)cc1` (stereo not drawn), the IFI worked out at 18.3%.

`Cc1c(Cn2nc(Cl)c(N3CCNCC3)cc2=O)cccc1NC(=O)Nc1ccc(-c2ccccc2)cc1` had an IFI of 10.8%. In turn, `C[C@H](Cc1ccc(OCCCCCCOc2ccc(C[C@@H](C)NC(=O)[C@H](O)c3cccc(Cl)c3)cc2)cc1)NC[C@H](O)c1cccc(Cl)c1` had an IFI of 11.3%. In the case of `CC(N)(Cc1ccc(O)cc1)c1nnn[nH]1` (stereo not drawn), the IFI was determined as 0%. `COc1cccc(-c2ccc3ccnc(N)c3c2)c1` registered an IFI of 7.87%. Compound `CCN(CC)CCCC(C)N=c1cc(C=Cc2ccc([N+](=O)[O-])cc2)[nH]c2ccc(OC)cc12` (stereo not drawn) registered an IFI of 1.65%. The result for `O=C(Cc1ccccc1)NC(c1ccco1)c1cc(Cl)c2cccnc2c1O` (stereo not drawn) reads 8%. Consider `CN(C)CCCOc1ccc(CCNCc2cccc(Oc3ccc(Cl)cc3)c2)cc1`, for which the IFI worked out at 7.97%.

Turning to `Cc1cccc(Nc2nccc(Nc3cccc(C(=O)NCCN4CCOCC4)c3)n2)c1`, the IFI worked out at 0%. As for `O=C(Nc1ccc(-c2cccc(-c3nc4cc(C(F)(F)F)ccc4[nH]3)c2)cc1)Nc1ccc(F)c(F)c1F`, the IFI worked out at 5.83%. For the compound `COc1ccc2c(=NN=Cc3ccccc3Cl)cc(C)[nH]c2c1`, the IFI is 3.65%. `O=C(Nc1ccc(C(=O)Nc2cccc(C3=NCCN3)c2)cc1)Nc1ccc(C2=NCCN2)cc1` came in with an IFI of 3.57%.

Take `Cc1cc(F)ccc1N(c1nc(-c2cc(Cl)ccc2Cl)cs1)C1CCNC1` (stereo not drawn): the IFI worked out at 21.4%. `Cc1ccc(-n2c(Sc3ncnc4sccc34)nnc2N2CCCC2)cc1` came in with an IFI of 6.06%. The result for `CCOc1ccc(CNCCCCCCNCc2ccc(OCC)c3ccccc23)c2ccccc12` reads 15.4%; that for `FC(F)(F)c1ccc2[nH]c(-c3ccc(-c4cccc(CNCc5ccccc5)c4)cc3)nc2c1`, 12.5%; that for `CC(C)CCN1CCC(Oc2ccc(NC(=O)c3cccs3)cc2Cl)CC1`, 8.06%. The result for `O=C(NC1CCC(CCN2CCc3ccc(-c4cnccn4)cc3CC2)CC1)c1cccc(-n2cccn2)c1` (stereo not drawn) reads 5.3%; that for `CCOC(=O)C(NC(=O)c1ccc([N+](=O)[O-])o1)C(C)C` (stereo not drawn), 1.41%; that for `O=C(N[C@H]1CCN(CCc2ccc(O[C@H]3CCNC3)c(F)c2)C1)c1ccc(Cl)c(Cl)c1`, 6%. In turn, `C[C@H](Cc1ccc(OCCCCCOc2ccc(C[C@@H](C)NC[C@H](O)c3cccc(Cl)c3)cc2)cc1)NC[C@H](O)c1cccc(Cl)c1` had an IFI of 20.9%.

The compound `CCN(CC)CCN(Cc1ccc(-c2ccc(C(F)(F)F)cc2)cc1)C(=O)Cn1c(CCc2c(F)cccc2F)nc(=O)c2ccccc21` yielded an IFI of 11.7%. As to `Cc1ccc(Nc2nccc(NCC(O)c3cccc(C(F)(F)F)c3)n2)cc1` (stereo not drawn), the IFI turned out to be 17.9%. The result for `CN1CCN(S(=O)(=O)c2cccc(Nc3nccc(N(C)c4ccc5c(c4)nc(NC(=O)c4cccs4)n5C)n3)c2)CC1` reads 2.26%; that for `CCCCCOc1ccc(C(O)C(CCC(CN2CCCCCC2)C(O)c2ccc(OCCCCC)cc2)CN2CCCCCC2)cc1` (stereo not drawn), 12.9%. In turn, `CC(C)(C(=O)Nc1ccc(C2CCC(NCC3CC3)CC2)c(Cl)c1)c1ccc(C(F)(F)F)cc1` (stereo not drawn) yielded an IFI of 25%.

Regarding `COc1ccc(C(=O)NC(Nc2ccc([N+](=O)[O-])cc2)C(Cl)(Cl)Cl)cc1` (stereo not drawn), the IFI is 13.4%. The result for `CNCCCNCc1ccc(-c2ccc(F)c(Cl)c2)o1` reads 2.78%. With `COc1ccc(CNC(=O)c2cnc3c(O)cccc3c2Nc2cccc(NC(=O)c3ccc(Cl)c(Cl)c3)c2)cc1`, the IFI was 7.81%.

Turning to `CC(C)(C)OC(=O)N[C@@H](Cc1ccccc1)C(=O)Nc1cccc(-c2cccc(NC(=O)[C@H](Cc3ccccc3)NC(=O)OC(C)(C)C)c2)c1`, the IFI stood at 0.72%. Compound `NOCCCCOc1ccc(Cl)cc1` had an IFI of 0%. On to `Fc1ccc2[nH]c(-c3cccc(-c4ccc(CN5CCN(c6ccncc6)CC5)cc4)c3)nc2c1`, for which the IFI was 5.63%. The result for `Nc1nccc2ccc(-c3cccc(O)c3)cc12` reads 7.14%.

For the compound `CC(C)CNCc1ccc(OCc2cccc(COc3ccc(CNCC(C)C)cc3I)c2)c(I)c1`, the IFI was determined as 8.89%.

`COc1ccc(CCCN2C(=O)C(c3ccccc3)(c3ccccc3)N=C2N)cc1` returned an IFI of 8.65%. The result for `O=C(N[C@H]1CCN(Cc2ccc(OCCN3CCNCC3)c(Br)c2)C1)c1ccc(Cl)c(Cl)c1` reads 6.9%; that for `CCCC(C(=O)OCCNC)(c1ccccc1)c1ccccc1`, 3.6%; that for `C[C@@H](C(N)=O)N1CCCCC1c1ccc(OCc2cccc(F)c2)cc1` (stereo partly drawn), 33.8%. The result for `COc1cc([N+](=O)[O-])ccc1NC(=O)c1cc(Cl)ccc1O` reads 35.6%; that for `Fc1ccc(C=NNc2nc3ccccc3[nH]2)cc1`, 1.42%; that for `O=c1c2ccc(F)cc2sn1-c1ccc(Cl)cc1`, 23.9%. In turn, `CC(Cc1ccc(COc2ccc(CC(CO)NCCc3cccc(Cl)c3)cc2)cc1)NCCc1cccc(Cl)c1` (stereo not drawn) returned an IFI of 16.6%. As to `Cc1ccccc1CN1CCCN(Cc2ccc(C(=O)Nc3ccc(C(C)(C)C)cc3)cc2)CC1`, the IFI is 18.4%. Compound `Fc1ccc2[nH]c(-c3ccc(-c4cccc(CN5CCN(c6ccncc6)CC5)c4)cc3)nc2c1` yielded an IFI of 18.1%. The result for `COc1cccc(-c2ccc(NC(=O)C3CCCN(Cc4cccc(OC)c4O)C3)cc2)c1` (stereo not drawn) reads 4.35%. The result for `CC(=O)Nc1cc(C(=O)Nc2cccc(-c3cccc(-c4nc5cccc(C)c5[nH]4)c3)c2)ccc1C` reads 5.88%. As for `Cc1ccc(C(C(=O)Nc2ccc(N3CCNCC3)c(Cl)c2)c2ccccc2)cc1` (stereo not drawn), the IFI was 18.6%.

`CCCCNCc1cc(Cl)c2ccccc2c1O` came in with an IFI of 6.77%. The result for `c1ccc(Oc2ccc(Nc3ccnc(Nc4ccc(CN5CCOCC5)cc4)n3)cc2)cc1` reads 20.2%; that for `NC(=O)c1cccc(C(=O)Nc2cccc(-c3ccc(-c4nc5cc(C(F)(F)F)ccc5[nH]4)cc3)c2)c1`, 6.67%. The result for `N=C1C=C(N)C(=O)c2ccccc21` reads 20.8%.

As to `CC(C)Cc1cn(-c2nc(-c3nc4ccccc4[nH]3)cs2)c2ccncc12`, the IFI stood at 4.94%. The compound `COc1cccc(-c2csc(C(=O)NCC3CCN(Cc4ccc(C(C)C)cc4)C3)c2)c1` (stereo not drawn) yielded an IFI of 8%. As to `CC(CCCC(=O)Nc1ccc(CC(C)NCCc2cccc(Cl)c2)cc1)NCCc1cccc(Cl)c1` (stereo not drawn), the IFI turned out to be 11.9%.

Compound `O=C(Nc1ccc(Cl)cc1C(=O)Nc1cccc(F)c1)c1ccc([N+](=O)[O-])cc1` yielded an IFI of 1.43%.
